# PostGolgi ctrl – yeast control strain growth, post-Golgi counter-screen; AID 738; 98,000 compounds, 5% hits; inhibition, % at 10 µM; efflux-deficient yeast background strain, growth absorbance A615, 16 h
# CYP2C19 inhib – human CYP2C19 inhibition; inhibition, % at 5 µM; 96,000 compounds, 21% hits; CYP2C19 Supersomes, luciferin-H EGE luminescence, 30 min; AID 778; P33261;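 active means CYP2C19 inhibition above a set limit at 5 µM in the primary screen, cut at about 50% in these data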;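 further: plate controls were negative control wells for no effect and 2.5 mM tranylcypromine positive control for full effect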
# Target sequence (P33261 whole entry, looked up): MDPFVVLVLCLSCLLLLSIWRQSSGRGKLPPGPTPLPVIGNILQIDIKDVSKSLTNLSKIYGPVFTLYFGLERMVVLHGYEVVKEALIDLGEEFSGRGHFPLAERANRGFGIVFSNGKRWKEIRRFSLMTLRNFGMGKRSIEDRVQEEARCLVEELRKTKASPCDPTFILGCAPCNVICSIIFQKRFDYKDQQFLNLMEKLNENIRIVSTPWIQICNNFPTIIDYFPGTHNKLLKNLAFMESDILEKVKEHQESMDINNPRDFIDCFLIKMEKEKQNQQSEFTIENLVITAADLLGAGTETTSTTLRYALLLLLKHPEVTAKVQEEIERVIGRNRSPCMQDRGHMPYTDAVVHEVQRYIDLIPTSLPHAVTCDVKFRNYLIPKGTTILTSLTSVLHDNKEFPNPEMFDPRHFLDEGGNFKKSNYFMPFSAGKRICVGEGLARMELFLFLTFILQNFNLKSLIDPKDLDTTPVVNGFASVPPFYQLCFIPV
# CYP2C19 activ – increases human CYP2C19 enzyme activity | P33261 | recombinant CYP2C19, luciferin-H EGE luminescence; hits give high values; 0 = fully inhibited enzyme, 1 = untreated enzyme | activation factor at 5 µM | 96,000 tested, under 10 active;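 active means activation factor of at least 2 at 5 µM in the primary screen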;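 further: 0 = wells with 2.5 mM tranylcypromine and 1 = vehicle-only wells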
# CYP2C9 act – CYP2C9 (human) activation | P11712 | recombinant CYP2C9, luciferin-H conversion, luminescence; hits give high values; factor 1 = untreated enzyme, 0 = blocked | activation factor at 5 µM | 96,000 compounds, 1.4% hits;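 active means activation factor of 2 or more for CYP2C9 at a 5 µM dose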;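 further: 0 = sulfaphenazole-blocked wells and 1 = vehicle-only wells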
# PostGolgi yeast – growth inhibition of a yeast mutant, post-Golgi transport screen. post-Golgi transport phenotypic cell assay. inhibition, % at 10 µM. 98,000 compounds, 0.9% hits. AID 739;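 further: yeast cells grown in 1536-well plates; yeast grown about 18 h at 30C before absorbance read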
# CYP2C9 inhib – blocks human cytochrome P450 2C9 | P11712 | CYP2C9 Supersomes, luciferin-H conversion, luminescence | inhibition, % at 5 µM | 96,000 compounds, 20% hits;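 active means blocking of liver enzyme CYP2C9 beyond about 50% at 5 µM, limit read from the data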
# Starred values were filed as active, the others as inactive; nt = not tested or not shown. Most compounds without a hit are left out; they make up all but 32% or so of the library. Unless noted, no stated cut-off is given here; in the data, active means inhibition above about 30%; inactive means the rest.
SMILES,PostGolgi ctrl,CYP2C19 inhib,CYP2C19 activ,CYP2C9 act,PostGolgi yeast,CYP2C9 inhib
COC(=O)c1cc(Br)c(=O)n(CCN2CCOCC2)c1,2.5,7.6,0.9,0.9,4.2,10.5
COCc1cc(=O)[nH]c(/N=C(\N)Nc2ccc(C)cc2)n1,-3.4,10.9,0.9,0.7,1.7,33.7
O=C(OCc1cc2ccccc2[nH]c1=O)c1ccncc1,-0.3,nt,nt,nt,3.1,nt
CSc1ccc(Cl)c(C(=O)OCC(=O)N2CCOCC2)c1,-5.7,50.9*,0.5,1.7,26.1,-67.1
CCCc1cc2c(cc1NC(=O)c1ccc(C)cc1)OCO2,13.7,98.2*,0,0.6,4.3,40.6
COc1ccc2c(c1)CCc1c(C(=O)N3CCCc4ccccc43)noc1-2,14.4,90.1*,0.1,0.3,-3.5,75.0*
COc1ccc(CN(C(=S)Nc2ccccc2)C2CC(=O)N(c3ccc(F)cc3)C2=O)cc1 (stereo unspecified),15.3,8.8,0.9,0.6,-3.2,36.3
CCN(CC)S(=O)(=O)c1ccc(C(=O)NCc2n[nH]c(=S)n2Cc2ccccc2)cc1,-4.4,-6.7,1.1,0.9,3.4,13.9
COc1cc(-c2nc3oc4ccccc4c(=O)c3c(=O)n2Cc2ccco2)cc(OC)c1OC,-2.3,22.3,0.8,0.8,-6.6,17.6
CCN1CCN(C(=O)c2ccc(Cn3c(=O)[nH]c4cc(OC)c(OC)cc4c3=O)cc2)CC1,-3.4,-3.9,1,1.1,-1.9,-10.0
COc1cccc(/C=N/n2cnc3ccccc32)c1OC,16.4,83.1*,0.2,0.5,-0.2,45.8
COc1ccc(OC)c(NC(=O)C2CCN(c3ncccn3)CC2)c1,8.9,26.4,0.7,1.2,-3.6,-18.4
CCOC(=O)c1oc2ccccc2c1CSc1nnnn1-c1ccc(OC)cc1,-2.1,15.8,0.8,0.9,2.5,13.4
CCC1CCCCN1C(=O)CN1C(=O)CSC1=O (stereo unspecified),0.1,15.9,0.8,0.9,-2.9,13.3
CC(NC(=O)c1ccc(CS(=O)(=O)c2cccc(C(F)(F)F)c2)o1)c1ccc2c(c1)OCCO2 (stereo unspecified),14.2,63.7*,0.4,0.4,37.1*,62.4*
CC(=O)Nc1ccc(NC(=O)c2cc(C)nn2-c2ccccc2)cc1,-5.4,3.0,1,0.9,-16.9,14.5
COc1ccc(CN2C(=O)c3ccccc3C(/C=N\OCc3ccc(C)cc3)C2=O)cc1 (stereo unspecified),3.6,47.2,0.5,0.3,-4.4,73.3*
Cc1nc(CCNC(=O)Cc2ccc(Cl)cc2)cs1,2.6,56.3*,0.4,0.7,-9.0,26.8
COc1ccc(CNn2c(C)nc3ccccc3c2=O)cc1,11.8,96.3*,0,0.6,7.0,42.3
C=CCn1c(SCC(=O)Nc2ccc3c(c2)OCO3)nnc1-c1ccccc1,6.1,53.8*,0.5,0.5,2.8,51.9*
Cc1csc(NC(=O)CCC(=O)N(CC(=O)NC2CCCC2)Cc2ccco2)n1,2.2,-3.8,1,1,4.8,0.3
N=c1sccn1CC(=O)NCCc1ccc(Cl)cc1Cl,2.9,7.4,0.9,1,14.8,-4.5
CCOC(=O)c1c(C)[nH]c(C(=O)Cn2nnc(-c3ccccc3Cl)n2)c1C,-1.6,18.7,0.8,0.2,2.1,82.3*
COc1ccc(NC(=O)c2ccc(COc3ccccc3Br)o2)cc1OC,15.7,36.5,0.6,0.3,-4.9,73.1*
CCOC(=O)C1CCN(C(=O)CCS(=O)(=O)c2ccc3c(c2)CCN3C(C)=O)CC1,-1.9,4.7,1,1.2,0.0,-17.2
SMILES,PostGolgi ctrl,CYP2C19 inhib,CYP2C19 activ,CYP2C9 act,PostGolgi yeast,CYP2C9 inhib
COc1ccc(-n2c(=O)c3ccccc3n(CC(=O)NC3CCCCC3)c2=O)c(OC)c1,7.2,2.7,1,0.8,-1.1,16.3
CNc1oc(-c2ccc(Cl)cc2)nc1P(=O)(c1ccccc1)c1ccccc1,32.1*,21.7,0.8,0.4,6.6,63.7*
CCOC(=O)c1cnc2ccc(OCC)cc2c1N1CCN(c2ccccc2)CC1,54.3*,21.3,0.8,0.3,8.7,69.1*
CCCCNC(=O)CCn1c(=O)c2ccccc2n(CC(=O)N2CC(C)CC(C)C2)c1=O (stereo unspecified),9.4,39.4,0.6,0,13.8,95.2*
Cc1occc1-c1nnc(SCC(=O)Nc2ccccc2)n1CCc1ccccc1,12.4,92.0*,0.1,0.2,6.5,84.7*
C=CCn1c(SCC(=O)OC)nc2sc3c(c2c1=O)CCN(C)C3,-7.1,59.8*,0.4,0.8,-5.1,23.2
COc1ccc2ccccc2c1CN1CCN(C)CC1,2.6,2.6,1,0.9,-10.7,10.8
O=C(c1ccccc1Cl)N1N=C(c2ccc(Br)cc2)CC1c1nc2ccccc2[nH]1 (stereo unspecified),63.9*,50.1*,0.5,0.3,8.0,67.1*
CCc1ccccc1NC(=O)c1ccoc1C,36.6*,25.7,0.7,0.7,13.6,35.0
Cc1cc(-n2c(SCCC#N)nnc2-c2cccnc2)ccc1Cl,1.4,2.7,1,1.2,-1.2,-16.7
O=C(OCC#CCSc1nnc(-c2ccccc2)o1)c1cc2ccccc2o1,9.8,6.6,0.9,1.2,-3.1,-16.9
CC(C)(C)OC(=O)N[C@@H](Cc1ccccc1)c1nnc(S(=O)(=O)Cc2cccc(F)c2)o1,22.1,42.0,0.6,0.4,17.6,60.2*
O=C(OCC(=O)N1CCCCC1)c1c[nH]c(=O)[nH]c1=O,-0.6,1.1,1,0.1,6.6,89.2*
N#Cc1nc(-c2ccco2)oc1N1CCC(Cc2ccccc2)CC1,16.8,81.8*,0.2,0.1,-5.5,91.0*
Cc1cc(-c2ccccc2)nn1-c1nc2c(c(=O)[nH]c(=O)n2C)n1C,-4.5,1.7,1,0.9,8.5,9.4
CCn1ncc(Cl)c1C(=O)Nc1cc(Cl)ccc1Cl,3.5,-13.5,1.1,1.5,-18.6,-52.6
Cc1c(NC(=O)CSc2nnnn2-c2ccc(O)cc2)c(=O)n(-c2ccccc2)n1C,9.9,9.6,0.9,1.6,-2.4,-59.4
COc1ccc(N(Cc2cc3ccccc3[nH]c2=O)C(=O)C2CCCO2)cc1 (stereo unspecified),2.7,10.4,0.9,0.9,-3.7,10.0
Cc1nnc(NCCc2ccccc2)n(N)c1=O,-7.9,-11.0,1.1,1.1,7.5,-7.3
COc1cc(N=c2ssnc2Cl)c(OC)cc1Cl,-3.4,-4.9,1,0.2,11.9,77.8*
COc1ccc(OC)c(S(=O)(=O)Nc2ccc(C(N)=O)cc2)c1,17.0,59.9*,0.4,0.7,1.1,29.7
O=C(CCCC(=O)N1CCc2ccccc21)N1CCc2ccccc21,nt,1.8,1,1,nt,-0.2
CC(=O)N1CCN(Cc2nc3cc(NC(=O)C4CCCCC4)ccc3n2C)CC1,3.8,-12.1,1.1,1,-5.0,4.0
Cc1nn(Cc2nc(-c3cccs3)no2)c(C)c1Br,-9.6,75.1*,0.2,0.5,4.2,46.1
Cc1cccc(NC(=S)NNC(=O)c2nn(C)cc2Cl)c1,-1.3,60.9*,0.4,0.8,4.2,17.7
O=S(=O)(Nc1ccc(N2CCOCC2)cc1)c1ccc2ccccc2c1,47.9*,92.3*,0.1,0.5,4.1,46.0
